Compound activity: PubChem, several laboratories
CHT inh: inhibits the human high affinity choline transporter; Q9GZV3; CHT-expressing cells, membrane potential dye, choline response; stronger effect = lower value; B-score at 10 µM; 0.86% of 310,000 active;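 active means B-score over 3 SD under the library average, and starting fluorescence ratio not unusually high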;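 further: choline stimulus applied at its EC90 after an EC20 pre-addition; B-score computed on integrated fluorescence ratio after choline addition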
PREPL inhibitor: inhibits the human prolyl oligopeptidase-like enzyme; Q4J6C6; recombinant PREPL, fluorescence polarization activity-based probe; inhibition, % at 5.96 µM; 0.68% of 320,000 active; in the data active means inhibition above about 43%;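 further: 0% = enzyme with DMSO and 100% = wells lacking enzyme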
ALR inh: blocks human ALR sulfhydryl oxidase activity. 3.8% of 290,000 active. inhibition, % (concentration not given with the values). purified ALR, DTT oxidation, H2O2 HRP-luminol luminescence. P55789;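 active means mean replicate inhibition above about 79%, with every replicate also reaching it, limit read from the data; inconclusive means only one of the two criteria met; inactive means mean below limit and not every replicate reaching it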
Target sequence (P55789 whole entry, looked up): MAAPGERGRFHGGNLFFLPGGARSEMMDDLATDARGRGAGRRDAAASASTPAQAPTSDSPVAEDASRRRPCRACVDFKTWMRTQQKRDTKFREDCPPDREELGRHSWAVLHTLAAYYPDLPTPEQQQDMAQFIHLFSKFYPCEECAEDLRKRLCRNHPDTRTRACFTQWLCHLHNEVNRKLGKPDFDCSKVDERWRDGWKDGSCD
AI-2 QS modul: modulators of Vibrio harveyi AI-2 quorum sensing system; Vibrio harveyi JMH597 AI-2 luminescence/OD600 ratio, 9 h; stronger effect = lower value; strain lacks LuxN and CqsS sensors; 0 = neutral-control median; activity change, % at 7.5 µM; 0.4% of 300,000 active; in the data active means activity change below about -75%, passing the limit was not always enough; inconclusive means no clear call, values can overlap the other calls;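 further: luminescence divided by OD600 gain over 9 h not by final OD600 alone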
CHT allo act: allosteric activators of human choline transporter CHT; Q9GZV3; CHT-expressing cells, membrane potential dye, choline EC20; stronger effect = higher value; LV-AA mutant CHT in HEK293 cells; B-score at 10 µM; 0.49% of 310,000 active; AID 488977;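 active means initial fluorescence not abnormally high and integrated response B-score, plate-corrected, over 3 SD above library mean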
Starred values were filed as active, the others as inactive; i = inactive; ? = inconclusive; . = not tested or not shown. Shown are actives, neighbours in structure and some others; about 5% of the full set was active somewhere.

SMILES	CHT inh	PREPL inhibitor	ALR inh	AI-2 QS modul	CHT allo act
CCOC(=O)c1c(NC(C)=O)sc2c(OC)c(Br)ccc12	i	7	-2	39	i
COC(=O)c1ccccc1NC(=O)CN1CCCCCC1	i	-3	20	-9	i
CCCCCCCCCCCCCCCC[n+]1ccc(/C=N/O)cc1	i	41	-2	.	i
COc1cc(NC(=S)NC2CC(C)(C)NC(C)(C)C2)c(OC)cc1Cl	i	10	0	15	i
O=[N+]([O-])c1cccc(CSc2ncnc3ccccc23)c1	i	15	99*	20	i
O=C(O)CN1C(=O)/C(=C\c2cc(Br)ccc2OCc2ccccc2Cl)SC1=S	i	13	8	1	i
S=c1[nH]nc(-c2ccccn2)n1/N=C/c1ccc(-c2ccccc2Cl)o1	i	18	97*	45	i
Cc1n[nH]c(C)c1N1C(=O)c2cccc3c(Br)ccc(c23)C1=O	-7.4*	3	-3	38	i
CCN(CC(=O)NCc1ccc(F)cc1)C(=O)/C=C/c1cccs1	i	4	1	17	i
O=C(CCC(=O)c1cccs1)Nc1ccc(N2CCCCC2)cc1	i	-1	90*	18	i
COc1ccc(Nc2nc(-c3ccc4c(c3)NC(=O)CO4)cs2)cc1	i	30	-26	-30	i
CCN(CC)S(=O)(=O)c1cccc(C(=O)OCC(=O)c2ccc3c(c2)NC(=O)CO3)c1	i	1	-23	17	i
CC(=O)CC(=O)Nc1ccc(Nc2ccccc2)cc1	i	3	99*	6	i
CC1CCc2nn(CC(=O)Nc3ccc(F)cc3F)cc2C1 (stereo not given)	i	10	-1	-19	i
CC(=O)Nc1ccc(NC(=O)CN2CCN(c3ccccn3)CC2)cc1	i	8	.	17	i
NNC(=O)c1[nH]c(-c2ccccc2)cc1-c1ccccc1	i	0	.	7	i
CCOC(=O)C1(CC2CC2)CCN(Cc2cn[nH]c2-c2ccccc2)CC1	i	22	4	23	i
Cc1ccc(Cl)cc1N1CCN(C(=O)c2ccc(CS(=O)Cc3ccc(Cl)cc3)o2)CC1 (stereo not given)	i	33	2	29	i
CN(C(=O)CSc1nc2ccc([N+](=O)[O-])cc2s1)C1CCS(=O)(=O)C1 (stereo not given)	i	13	31	21	i
Cc1ccc(CNc2ccc(N3CCN(C)CC3=O)cc2)cc1	.	16	-18	.	.
C/C(=N\NC(=O)CCCNc1cccc(C)c1)c1ccncc1	i	13	93*	13	i
CN(C)c1ccc(NC(=O)CSc2nnc(C3CCCCC3)n2N)cc1	i	13	99*	14	i
CC(C)(C)c1ccc(C(=O)N/C(=C\c2cccs2)C(=O)N2CCOCC2)cc1	i	1	.	19	i
COc1ccc(NC(=O)CSc2ccc3nnc(-c4cccnc4)n3n2)c(OC)c1	i	45*	14	17	i
CCN(CC)c1ccc(N2C(=O)CSC2=S)cc1	i	12	98*	15	i
SMILES	CHT inh	PREPL inhibitor	ALR inh	AI-2 QS modul	CHT allo act
COc1ccc(C(=O)NC(=S)NNC(=O)c2cccnc2)cc1	i	-3	99*	5	i
O=C(O)C1CCN(S(=O)(=O)c2cccc3cccnc23)CC1	i	4	-6	-8	i
Cc1ccc(NC(=O)CSc2nncc3ccccc23)cc1	i	0	99*	30	i
COc1cc(C2NC(=O)NC(C)=C2C(=O)OC(C)C)ccc1OC(=O)c1ccco1 (stereo not given)	i	79*	-4	33	i
CCOc1ccc(C(=O)CC(Sc2ccc(C)cc2)C(=O)O)cc1 (stereo not given)	i	-2	95*	41	i
CC(C)(C)c1ccc(C(=O)N2CCN(c3ncccn3)CC2)cc1	i	-1	-10	16	i
CCCN(C(=O)C1CSC2(C)CCC(=O)N12)c1c(N)n(Cc2ccccc2)c(=O)[nH]c1=O (stereo not given)	i	-2	2	4	i
CCCCN(CC)CCCNC(=O)CN1C(=O)CSc2ccc(S(=O)(=O)N3CCOCC3)cc21	i	9	-3	7	i
COCCN(C(=O)CCC(=O)Nc1ccccn1)C(C(=O)NCCC(C)C)c1ccc(C)cc1 (stereo not given)	i	3	-6	-14	i
Cc1snnc1C(=O)NC(=S)Nc1ccccc1	i	2	92*	0	i
Cc1ccc(S(=O)(=O)N/N=C/c2ccc(O)c(O)c2)cc1[N+](=O)[O-]	i	-7	99*	23	i
CCOc1ccc(-n2nc(C(=O)NC3CCCCC3)c3ccccc3c2=O)cc1	i	10	-19	-8	i
Oc1c(Br)cc(Br)cc1CNc1ccc(F)cc1	i	5	98*	11	i
COc1ccc(NC2CCCN(C(=O)c3ccc(OC)o3)C2)cc1 (stereo not given)	i	3	99*	25	i
CCCOc1ccc(C(=O)NNC(=S)NC(=O)c2ccccc2[N+](=O)[O-])cc1	i	13	21	-14	i
N#C/C(=C(/O)CCl)c1nc2ccccc2[nH]1	i	50*	29	16	i
c1ccc2c(NC3CCCC3)nnc(NC3CCCC3)c2c1	i	15	98*	10	i
Nc1ccc2nc(-c3cccs3)[nH]c2c1	i	2	99*	-1	i
O=C(CCN1CCCCC1)c1ccccc1	i	9	47	13	i
O=C(CSc1nc(O)cc(=O)n1-c1ccccc1)Nc1ccc2c3c(cccc13)CC2	i	-1	99*	18	i
CCCCNC(=O)CCn1c(=O)c2ccccc2n(Cc2ccc(F)cc2)c1=O	i	-3	-14	23	i
CCCCC(NC(=O)CCc1c(C)c2cc3c4c(oc3c(C)c2oc1=O)CCCC4)C(=O)O (stereo not given)	i	.	96*	27	i
COc1ccccc1NC(=O)CSc1nncn1-c1ccccc1	i	10	98*	0	i
C=C(C)COc1ccc2c(CC)cc(=O)oc2c1	i	5	-9	5	i
Cc1cc(Oc2ncccc2[N+](=O)[O-])c2cc(Cl)ccc2n1	i	15	97*	27	i
O=C(O)CN1C(=O)/C(=C\c2ccccc2OCc2ccc(Cl)cc2Cl)SC1=S	i	37	87*	7	i
Cc1nn(-c2ccccc2)c(C)c1/C=N/NC(=O)c1cc(O)cc(O)c1	i	9	29	16	i
